Data on 39 molecules can be found in PubChem BioAssay (NCI).

Compounds without any hit were thinned out: in the full panel of roughly 83,000, 20% have a hit.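 Each cell line was grown in a 96-well plate and treated with one concentration of compound for 48 hours. Values below 10 were considered active.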 Unmarked numbers belong to inactive results. Activity calls are given as the source filed them.

In the assay the test system is KM12 colon. As to the kind of experiment: NCI-60 one-dose screen, 48 h (100 = growth as untreated, 0 = no growth, -100 = all killed). Particulars: 10 µM unless noted.
With `ClC(Cl)c1nc(-c2cccs2)n2nc(-c3ccccc3)cc2n1`, the growth was -36.4% (active).
Under `O=C(COc1ccc(C2SCC(=O)N2c2ccccc2)cc1)c1ccccc1` (centres undefined) stands 99.4%; under `c1ccc(-c2n(Cc3ccc4ccccc4c3)c3c4ccccc4c4ccccc4c3[n+]2Cc2ccc3ccccc3c2)cc1`, -85.5% (active); under `O=C1[C@@H]2Cc3c([nH]c4ccccc34)[C@H](c3c(Cl)cccc3Cl)N2C(=O)CN1C1CCN(Cc2c(F)cccc2F)CC1`, 74.5%.
For the molecule `NCCN1CCN(c2nc(-c3ccccc3)nc3nc(-c4ccccc4)oc23)CC1`, the growth is -55.4% (active).
With `C/C(=C(/C)C1CC1CCN(C(=O)c1ccccn1)S(=O)(=O)c1ccc(C)cc1)C1CCCCC1` (centres undefined) the figure was 98.6%; with `Cc1nn(-c2ccccc2)cc1/C=N/Nc1nc(Nc2ccccc2)nc(Nc2ccc(S(N)(=O)=O)cc2)n1`, 9.04% (active).
With `Brc1cccc(/C=N/Nc2nc(N/N=C/c3cccc(Br)c3)nc(N3CCOCC3)n2)c1` the figure was 30.3%; with `COc1cc(/C=C2\SC(=O)NC2=O)ccc1OCC(=O)Nc1ccc(C(=O)/C=C/c2cc3ccccc3nc2Cl)cc1`, 91.6%; with `O=c1oc2ccc(-c3ccc(F)cc3F)cc2c(=O)n1-c1ccc(F)c(F)c1`, 3.33% (active).
Under `CC[C@@](C)(NC(=O)C(C)(C)NC(=O)[C@@H](NC(=O)[C@@H]1CCCN1C(=O)C(C)(C)NC(=O)[C@H](CC(C)C)NC(=O)CNC(=O)C(C)(C)NC(=O)[C@@H](NC(=O)C(C)(C)NC(=O)[C@H](CCC(N)=O)NC(=O)[C@H](C)NC(=O)C(C)(C)NC(=O)[C@H](C)NC(=O)C(C)(C)NC(=O)[C@@H]1CCCN1C(=O)C(C)(C)NC(C)=O)C(C)C)C(C)C)C(=O)N[C@@H](CCC(N)=O)C(=O)N[C@@H](CCC(N)=O)C(=O)N[C@H](CO)Cc1ccccc1` stands 29.5% [4.25 µM]; under `O=C(/C=C/c1cn(-c2ccccc2)nc1-c1ccc(Cl)cc1)c1cc2ccccc2oc1=O`, 80.3%.
Regarding `CCN1C(=O)N(CC)C2SC(N/N=C/c3ccc(OC)cc3)=NC21` (centres undefined), the growth is 13.9%.
Consider `O=C(O)c1ccc(-n2cc(CNc3ccc(F)cc3)c(-c3ccc(C(F)(F)F)cc3)n2)cc1`, for which the growth is 78.7%.
Take `COc1cc(/C=C/C(=O)c2ccc(NC(=O)COc3cccc4cccnc34)cc2)cc(OC)c1OC`: the growth is 85.8%.
With `COc1cc(CNC(=O)Cc2ccccc2[N+](=O)[O-])ccc1OCC(=O)NO` the figure was 101%; with `Oc1ccc(CSc2nnc(-c3cnccn3)o2)c2cccnc12`, 12.5%; with `O=C(NCCCNc1cc(-c2cn(-c3ccccc3)nc2-c2cccc(O)c2)ccn1)Nc1ccc(F)cc1`, 2.62% (active).
Under `COc1ccc(-c2nn(-c3ccccc3)cc2/C=C/C(=O)c2ccc(NC(=O)CCCCCCC(=O)NO)cc2)cc1` stands 95.9%.
Under `O=C1[C@H]2Cc3c([nH]c4ccccc34)[C@@H](c3c(Cl)cccc3Cl)N2C(=O)CN1C1CCN(Cc2ccccc2)CC1` stands 84.5%; under `COc1cccc(/C=C/C(=O)c2ccc(NC(=O)COc3cccc4cccnc34)cc2)c1`, 96.3%.
`CCCC(=O)NC(c1cccnc1)c1cc(Cl)c2cccnc2c1O` (centres undefined): the growth is 30.7%.
Under `C/C(=N/Nc1nc(N/N=C(/C)c2ccc([N+](=O)[O-])cc2)nc(N2CCOCC2)n1)c1ccc([N+](=O)[O-])cc1` stands 82.2%; under `Oc1ccc(CSc2nnc(-c3cnccn3)n2-c2ccccc2)c2cccnc12`, 18.9%; under `CCOC(=O)C1=C(C)Nc2nc3ccccc3n2C1c1ccccc1` (centres undefined), 98.1%.
As to `Oc1ccc(CSc2nnc(-c3ccc(Br)cc3)o2)c2cccnc12`, the growth was 19.1%.
Under `CNC(=O)c1cc(N2CCc3cc(NC(=O)Nc4ccc(Cl)c(Cl)c4)ccc32)ccn1` stands 30.4%.
With `COc1cc2cc(Oc3ccc(NC(=O)Nc4cc(C(F)(F)F)cc(C(F)(F)F)c4)cc3)c(C)nc2cc1OCCN(C)C` the figure was 104%.
With `Cc1cc(O)c(=O)cc2c1C[C@H]1CC(C)(C)/C=C/C[C@]3(C)Oc4cc(=O)c(O)cc(C)c4C[C@H]3C[C@H](O)[C@@]1(C)O2` the figure was 23.6%.
Regarding `COc1ccc(-c2nnc(SCc3ccc(O)c4ncccc34)n2-c2ccccc2)cc1`, the growth is 15.6%.
Consider `O=C(CCCCCCN1CC(=O)N2[C@@H](c3ccc(Cl)c(F)c3)c3[nH]c4ccccc4c3C[C@H]2C1=O)NO`, for which the growth was 87.1%.
In the case of `Oc1ccc(CSc2nnc(-c3ccccc3)n2-c2ccccc2)c2cccnc12`, the growth was 14.1%.
With `Cc1ccc(NC(=O)c2ccc(CN3CCN(C)CC3)c(C(F)(F)F)c2)cc1Oc1ccc(-c2[nH]nc3ncnc(N)c23)cc1` the figure was 17.7%; with `CC(c1ccccc1)N1C(=O)/C(=C/c2csc(C#N)n2)SC1=S` (centres undefined), 103%; with `O=C(COc1ccc(C2SCC(=O)N2c2ccc(F)cc2)cc1)c1ccccc1` (centres undefined), 92.4%.
Under `COc1ccc(-c2nnc(SCc3ccc(O)c4ncccc34)o2)cc1` stands 15.7%.
For `O=c1[nH]c(CNc2ccc(NCc3c(-c4ccccc4)no[n+]3[O-])cc2)nc2c1cnn2-c1ccccc1`, the growth was 73.3%.
As to `COc1ccc(N)cc1C(=O)Nc1cccc(-c2cc(=O)c3c(OC)c(OC)c(OC)cc3o2)c1`, the growth is 63.6%.
Under `CCCC(=O)NC(c1cccnc1)c1cc(C(C)=O)c2cccnc2c1O` (centres undefined) stands 21.4%.
